# Read-outs that look alike come from different tables or passages of the source. Among all 3,300 compounds or so, about 95 (3%) showed an effect of 50% or more. This excerpt belongs to a sample that is enriched for strong results.
# Test system: HCoV-229E
# Design: species or system Huh-7; HTS, protection from HCoV-229E induced cell death, luminescent cell viability (CellCounting-Lite 2.0), inhibition rate
# Conditions: 24 h post infection, 1 h compound pre-incubation, 10 µM, inhibitor
Compound,229E Inhibition rate,"229E Inhibition rate (229E Inhibition rate, 24 h)"
C[C@@H]1O[C@@H](O[C@H]2[C@H](O)[C@@H](O)[C@H](OC[C@H]3O[C@@H](OC(=O)[C@]45CCC(C)(C)C[C@H]4C4=CC[C@@H]6[C@@]7(C)CC[C@H](O[C@@H]8OC[C@H](O)[C@H](O)[C@H]8O)[C@@](C)(CO)[C@@H]7CC[C@@]6(C)[C@]4(C)CC5)[C@H](O)[C@@H](O)[C@@H]3O)O[C@@H]2CO)[C@H](O)[C@H](O)[C@H]1O [Hederacoside D],,40.4%
C=C[C@](C)(O)CC[C@@H]1[C@@]2(C)CCCC(C)(C)[C@@H]2CC[C@@]1(C)O [Sclareol],19.3%,
C=C(C)[C@@H]1CC[C@]2(C)CC[C@]3(C)[C@H](CC[C@@H]4[C@@]5(C)CCC(=O)C(C)(C)[C@@H]5CC[C@]43C)[C@@H]12 [Lupenone],9.9%,
COc1ccc(C(=O)O)cc1O [Isovanillic acid],0%,
COc1ccc(/C=C/c2cc(OC)cc(=O)o2)cc1 [Yangonin],44%,
CN[C@@H](C)[C@H]1[C@H](O)C[C@@]2(C)[C@@H]3CC[C@H]4C(C)(C)[C@@H](NC)CC[C@@]45C[C@@]35CC[C@]12C [Cyclovirobuxine D],55.2%,
COc1ccc(-c2cc(=O)c3c(O)cc(O)c(-c4cc(-c5cc(=O)c6c(O)cc(O)cc6o5)ccc4OC)c3o2)cc1 [Isoginkgetin],6.1%,
C=C(C)[C@H](CC=C(C)C)Cc1c(O)cc(O)c2c1O[C@H](c1ccccc1O)CC2=O [Kushenol A],10.8%,
C[C@@H]1CC[C@]2(C(=O)O[C@@H]3O[C@H](CO)[C@@H](O)[C@H](O)[C@H]3O)CC[C@]3(C)C(=CC[C@@H]4[C@@]5(C)CC[C@H](O)[C@](C)(C(=O)O)[C@@H]5CC[C@]43C)[C@@H]2[C@]1(C)O [Ilexsaponin A],58.5%,
CC1(C)C=Cc2c(ccc3c2OC[C@@H](c2ccc(O)cc2O)C3)O1 [Glabridin],54.3%,
O=c1cc(-c2ccc(O)c(O)c2)oc2cc(O)cc(O)c12 [Luteolin],0%,
O=C(/C=C/c1ccc(O)c(O)c1)OC[C@H]1O[C@@H](OCCc2ccc(O)c(O)c2)[C@H](O)[C@@H](O)[C@@H]1O [Calceolarioside B],10.8%,
O=C(/C=C/c1ccc(O)c(O)c1)O[C@@H](C(=O)O)[C@@H](OC(=O)/C=C/c1ccc(O)c(O)c1)C(=O)O [Chicoric acid],,8%
O=C(O)C1CSSC1 [Asparagusic acid],15.6%,
CCC/C=C1\OC(=O)C2=C1CC[C@@H](O)[C@H]2O [Senkyunolide H],47.8%,
CO[C@@H]1[C@H](O)[C@@H](CO)O[C@H]1n1ccc(=O)[nH]c1=O [2′-O-Methyluridine],20.9%,
CC1(C)CCC[C@]2(C)[C@@H](C=O)C(C=O)=CC[C@@H]12 [Polygodial],16.5%,

Compound,229E Inhibition rate,"229E Inhibition rate (229E Inhibition rate, 24 h)"
CC(C)(O)[C@@H]1CC[C@](C)([C@H]2[C@@H](O)C[C@@]3(C)[C@@H]4C[C@H](O)[C@H]5C(C)(C)[C@@H](O[C@@H]6OC[C@@H](O)[C@H](O)[C@H]6O[C@@H]6O[C@H](CO)[C@@H](O)[C@H](O)[C@H]6O)CC[C@@]56C[C@@]46CC[C@]23C)O1 [Astragaloside III],10.8%,
O=C(O)[C@H](O)c1ccccc1 [D-(-)-Mandelic acid],7.5%,
CCC/C=C1\OC(=O)C2=C1CC[C@H]1[C@H]3C=C4C(=O)O/C(=C\CCC)[C@@]4(CC3)[C@@H]21 [Levistolide A],60.4%,
c1cc2c(cc1O[C@H]1OC[C@H]3[C@@H]1CO[C@@H]3c1ccc3c(c1)OCO3)OCO2 [Sesamolin],62.2%,
O=C(/C=C/c1ccc(O)cc1)c1ccc(O[C@@H]2O[C@H](CO)[C@@H](O)[C@H](O)[C@H]2O)cc1O [Neoisoliquiritin],24.9%,
COc1cc([C@H]2OC[C@H]3[C@@H]2CO[C@@H]3c2ccc(O[C@@H]3O[C@H](CO)[C@@H](O)[C@H](O)[C@H]3O)c(OC)c2)ccc1O[C@@H]1O[C@H](CO)[C@@H](O)[C@H](O)[C@H]1O [Pinoresinol Diglucoside],23.6%,
O=C(/C=C/c1ccc(O[C@@H]2O[C@H](CO)[C@@H](O)[C@H](O)[C@H]2O)cc1)c1ccc(O)cc1O [Isoliquiritin],27.7%,
CC(C)(O)CCc1c(O)cc(O)c2c(=O)c(O)c(-c3ccc(O)cc3)oc12 [Noricaritin],14.9%,
CCC1(c2ccc(O)cc2)NC(=O)N(C)C1=O (stereo not drawn) [4-Hydroxymephenytoin],55.5%,
C[C@]12CC[C@@H]3c4ccc(O)cc4CC[C@H]3[C@@H]1CC[C@H]2O [Alpha-Estradiol],18.2%,
COc1ccc(C2COc3cc(O[C@@H]4O[C@H](CO)[C@@H](O)[C@H](O)[C@H]4O)ccc3C2)c(O)c1OC (stereo partly drawn) [Isomucronulatol 7-O-glucoside],13%,
C=C(C)[C@H](CC=C(C)C)Cc1c(O)cc(OC)c2c1O[C@H](c1ccc(O)cc1O)[C@@H](O)C2=O [Kushenol I],6.5%,
NCc1ccccc1O [o-Hydroxybenzylamine],9.2%,
CC1NC(=O)CNC1=O (stereo not drawn) [Cyclo(Ala-Gly)],39.9%,
CC(O)CC(=O)O (stereo not drawn) [3-Hydroxybutyric acid],11.2%,
CC(C)(O)[C@@H]1CC[C@](C)([C@H]2[C@@H](O)C[C@@]3(C)[C@@H]4C[C@H](O)[C@H]5C(C)(C)[C@@H](O)CC[C@@]56C[C@@]46CC[C@]23C)O1 [Cycloastragenol],8.6%,

# — article PMC12431657, “Discovery and mechanistic insights of dibenzoylmethane as a broad spectrum inhibitor of coronavirus” (PLOS Pathogens, 2025)
